This is an account of results in PubChem BioAssay (NCATS).

Several values for one entry are separate records, joined by “and”; a condition that tells them apart may be missing. Equal entries are not always repeated. Records with an inconclusive call do not appear. A number with no mark means an inactive call. Activity calls are given as the source filed them. The call rests on the fitted dose curve; in most records, active means well fitted cell-killing curve with a large enough effect; inconclusive means small, poorly fitted or top-dose-only effect, or effect the other way; inactive means flat fitted curve, though single readings scatter.
On the % scale 0 is the no-effect control and ±100 the full control effect.

One assay in a line: qHTS assay for cell viability of HEK293 cells (AID 743288). Further: nearly all actives have a fitted effect of over 50% in size. Conditions: ATP luminescence (CellTiter-Glo), 18 h, hits give low values. The essentials: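 Parental HEK293 cells were seeded at 2,000 cells/well, rested at least 5 h at 37 C, then exposed to compounds in DMSO for 18 h at 37 C. Viability was read as ATP-dependent luciferase luminescence after 30 min at room temperature.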
(In qHTS, concentration-response curves come from the screen itself.)
Consider `CCCCCCCC(=O)O`, for which the max response is -4.48% and -6.78%.

For the molecule `CC1=C(/C=C/C(C)=C/C=C/C(C)=C/CO)C(C)(C)CCC1`, the max response was -9.33% and -12.3%.

Take `IC(I)I`: the max response was -1.78% and -16.4%.

For the molecule `CC1=CCC(C(C)(C)O)CC1` (stereo unspecified), the max response was -13.3%.

Take `CC(C)(C)NC(=O)[C@@H]1C[C@@H]2CCCC[C@@H]2CN1C[C@@H](O)[C@H](Cc1ccccc1)NC(=O)[C@H](CC(N)=O)NC(=O)c1ccc2ccccc2n1`: the max response was -26%.

Turning to `O=S(=O)(O)O`, the max response was 9.97% and -5.38%.

A short description of the next assay: qHTS assay for cell viability of the p53RE-bla HCT-116 cell line (AID 743292). Further: nearly all actives have a fitted effect of over 55% in size. Conditions: p53RE-bla HCT-116 viability, ATP luminescence, 16 h; series mostly up to 95 µM. In a few lines:
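Luminescent ATP quantitation (CellTiter-Glo) served as the viability read-out; reagent was added after 16 h compound exposure at 37 C and read after 30 min at room temperature. Cells: p53RE-bla HCT-116, 4,000 per well.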
Consider `CCCCCCCC(=O)O`, for which the molecule was classed as inactive.

`CC1=C(/C=C/C(C)=C/C=C/C(C)=C/CO)C(C)(C)CCC1`: the molecule was classed as inactive.

On to `IC(I)I`, for which the outcome was inactive.

Consider `CC1=CCC(C(C)(C)O)CC1` (stereo unspecified), for which the molecule was classed as inactive.

As to `O=S(=O)(O)O`, the outcome was inactive.
